For five compounds, growth results are on record in PubChem BioAssay (NCI).

Where “and” joins values, the source holds several entries; their conditions need not be identical. Identical values can stand only once. This is part of a sample that, as a whole, favours compounds with a hit. Of some 83,000 tested, about 20% had one in any assay.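 Step 1: grow cells in 96-well plates. Step 2: add test compound at a single concentration. Step 3: incubate 48 h. Step 4: record percent growth.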 Calls of active or inactive are those of the source. Rule for the calls: active = growth percent below 10; inactive = the rest.

Some test systems named below: SR leukemia; RPMI-8226 leukemia; OVCAR-8 ovarian; OVCAR-5 ovarian; OVCAR-4 ovarian; SK-OV-3 ovarian; IGROV1 ovarian; OVCAR-3 ovarian; HS 578T breast; NCI/ADR-RES ovarian; T-47D breast; BT-549 breast; MDA-MB-435 melanoma; SW-620 colon; MCF7 breast; HCT-116 colon; HCC-2998 colon; KM12 colon.
What all share (assay): NCI-60 one-dose screen, 48 h (100 = growth as untreated, 0 = no growth, -100 = all killed)
Common to all, as to conditions: 10 µM unless noted

Consider `CC1=NN(c2ccccc2)C(=O)C1C(=O)c1ccccc1` (centres undefined), for which the growth is 82.7% (inactive) in the assay on SR leukemia; 91.9% (inactive) in the assay with RPMI-8226 leukemia; 88.4% (inactive) with OVCAR-8 ovarian; 120% (inactive) in the assay on OVCAR-5 ovarian; 108% (inactive) with OVCAR-4 ovarian; 112% (inactive) with SK-OV-3 ovarian. The growth in the assay with IGROV1 ovarian was 100% (inactive); in the assay with OVCAR-3 ovarian, 102% (inactive); in the assay on HS 578T breast, 127% (inactive); in the assay with NCI/ADR-RES ovarian it was 101% (inactive); in the assay on T-47D breast it was 86.9% (inactive); in the assay on BT-549 breast it was 103% (inactive). Further, the growth with MDA-MB-435 melanoma was 104% (inactive); with SW-620 colon, 101% (inactive); in the assay on MCF7 breast, 86% (inactive); with HCT-116 colon, 98.3% (inactive); in the assay with HCC-2998 colon, 90.5% (inactive); in the assay on KM12 colon, 93.2% (inactive).

Consider `Cc1cccc(/C=C\C(=O)c2ccccc2)c1`, for which the growth in the assay with SR leukemia is 42.8% (inactive) and -0.91% (active); in the assay on RPMI-8226 leukemia, 26% (inactive); with OVCAR-8 ovarian, 93.9% (inactive) and 101% (inactive); with OVCAR-5 ovarian, 104% (inactive) and 103% (inactive); in the assay on OVCAR-4 ovarian it was 93.3% (inactive) and 113% (inactive); with SK-OV-3 ovarian it was 101% (inactive). Besides, the growth in the assay with IGROV1 ovarian is 91.6% (inactive); in the assay on OVCAR-3 ovarian it was 98.8% (inactive) and 101% (inactive); in the assay with HS 578T breast it was 112% (inactive) and 104% (inactive); in the assay on NCI/ADR-RES ovarian, 97% (inactive) and 101% (inactive); in the assay on T-47D breast, 93.8% (inactive) and 93.5% (inactive); in the assay with BT-549 breast it was 90.5% (inactive). Also, the growth in the assay with MDA-MB-435 melanoma was 98.4% (inactive) and 88.5% (inactive); in the assay with SW-620 colon, 84.6% (inactive) and 62.2% (inactive); with MCF7 breast, 43.4% (inactive) and 82.6% (inactive); in the assay with HCT-116 colon it was 56.9% (inactive); in the assay on HCC-2998 colon, 97% (inactive) and 103% (inactive); in the assay on KM12 colon, 85.6% (inactive) and 62.7% (inactive).

`O=C1OC(Oc2ccc(Br)cc2)(c2ccccc2)c2ccccc21` (centres undefined): the growth with SR leukemia was 75.4% (inactive); in the assay with RPMI-8226 leukemia, 85.8% (inactive); in the assay with OVCAR-8 ovarian, 93.9% (inactive) and 93% (inactive); in the assay on OVCAR-5 ovarian it was 97.3% (inactive) and 110% (inactive); in the assay with OVCAR-4 ovarian, 92.1% (inactive); with SK-OV-3 ovarian it was 96.1% (inactive) and 110% (inactive). Further, the growth in the assay with IGROV1 ovarian was 79.7% (inactive) and 81.3% (inactive); in the assay on OVCAR-3 ovarian it was 87.4% (inactive) and 68.8% (inactive); in the assay with HS 578T breast, 97.6% (inactive) and 84.7% (inactive); in the assay on NCI/ADR-RES ovarian, 90.8% (inactive) and 76.8% (inactive); in the assay on T-47D breast, 73.6% (inactive) and 76.6% (inactive); with BT-549 breast, 88.4% (inactive) and 120% (inactive). For the same compound, the growth is 102% (inactive) and 79.5% (inactive) with MDA-MB-435 melanoma; 78.6% (inactive) and 66.5% (inactive) with SW-620 colon; 89% (inactive) and 101% (inactive) in the assay with MCF7 breast; 65.6% (inactive) and 54.6% (inactive) in the assay on HCT-116 colon; 102% (inactive) and 87.3% (inactive) with HCC-2998 colon; 87.7% (inactive) and 76.3% (inactive) in the assay with KM12 colon.

On to `CCOC(=O)C(CNc1ccccc1)C(=O)OCC`, for which the growth in the assay on SR leukemia is 97% (inactive); in the assay with RPMI-8226 leukemia, 95.1% (inactive); in the assay with OVCAR-8 ovarian, 98.2% (inactive); in the assay with OVCAR-5 ovarian, 102% (inactive); in the assay on OVCAR-4 ovarian, 107% (inactive); in the assay on SK-OV-3 ovarian it was 98.9% (inactive). Also, the growth in the assay with IGROV1 ovarian is 101% (inactive); in the assay on OVCAR-3 ovarian, 105% (inactive); with HS 578T breast it was 109% (inactive); with NCI/ADR-RES ovarian, 103% (inactive); in the assay with T-47D breast, 105% (inactive); in the assay on BT-549 breast, 104% (inactive). Also, the growth in the assay on MDA-MB-435 melanoma is 108% (inactive); in the assay on SW-620 colon it was 104% (inactive); in the assay on MCF7 breast it was 99.5% (inactive); with HCT-116 colon, 104% (inactive); in the assay with KM12 colon, 106% (inactive).

As for `CC1(C)[C@@H](OC(=O)CCC(=O)O)CC[C@]2(C)[C@H]3C(=O)C=C4[C@@H]5C[C@@](C)(C(=O)O)CC[C@]5(C)CC[C@@]4(C)[C@]3(C)CC[C@@H]12`, the growth in the assay on SR leukemia was 94.3% (inactive) and -13% (active); in the assay on RPMI-8226 leukemia, 104% (inactive) and -42.2% (active); in the assay on OVCAR-8 ovarian it was 106% (inactive) and -14.1% (active); with OVCAR-5 ovarian it was 104% (inactive) and -74.9% (active); in the assay on OVCAR-4 ovarian, 87.9% (inactive) and -0.335% (active); with SK-OV-3 ovarian, 102% (inactive) and -64.1% (active). Moreover, the growth with IGROV1 ovarian is 105% (inactive) and -35.8% (active); in the assay on OVCAR-3 ovarian, 99.7% (inactive) and -94% (active); in the assay with HS 578T breast, 112% (inactive) and -12.9% (active); in the assay on NCI/ADR-RES ovarian, 107% (inactive) and -0.161% (active); in the assay with T-47D breast, 90.6% (inactive) and 2.63% (active); with BT-549 breast, 99.7% (inactive) and -32.4% (active). Besides, the growth with MDA-MB-435 melanoma was 98.8% (inactive) and -47.7% (active); with SW-620 colon, 109% (inactive) and -37.2% (active); with MCF7 breast, 91.2% (inactive) and 6.18% (active); in the assay with HCT-116 colon, 95.4% (inactive) and -58.8% (active); with HCC-2998 colon it was 103% (inactive) and -71.7% (active); with KM12 colon it was 97% (inactive) and -73.1% (active).
